# Source: PubChem
# Cardio protect: protects H9c2 cardiomyocytes from peroxide injury | H2O2 injury protection, ATPLite, 2 h | protection from H2O2 cell death, % at 20 µM | 0.63% of 360,000 active | AID 588492;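 active means compounds giving at least 50% protection of heart cells from peroxide-induced death in the single-dose screen, raw or plate-pattern-corrected value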;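 further: 0% = DMSO wells with peroxide and 100% = DMSO wells without peroxide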
# GalR3 antagonist: human GalR3 antagonism; O60755; HEK293 GalR3-CNG cAMP membrane potential fluorescence; galR3 body fused to GalR1 C-terminus; AID 651719; inhibition, % at 3 µM; 0.44% of 360,000 active;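 active means inhibition above the screen-wide average plus 3 SD, cut at about 13% in these data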;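 further: forskolin and galanin both at EC90 stimulate the cells; cAMP rise reported by CNG channel membrane potential dye signal; 0% = forskolin plus galanin with DMSO and 100% = forskolin alone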
# Target sequence (O60755 1-299 limits assumed): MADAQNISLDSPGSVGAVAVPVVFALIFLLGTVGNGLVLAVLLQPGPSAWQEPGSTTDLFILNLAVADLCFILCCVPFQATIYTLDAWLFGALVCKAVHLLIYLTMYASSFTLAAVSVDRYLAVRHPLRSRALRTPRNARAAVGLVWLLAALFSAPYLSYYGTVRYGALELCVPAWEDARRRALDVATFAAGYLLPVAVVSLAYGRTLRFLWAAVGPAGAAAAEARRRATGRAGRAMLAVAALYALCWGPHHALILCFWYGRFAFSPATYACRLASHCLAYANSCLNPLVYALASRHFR
# NR2F2 inh: NR2F2 (human) inhibition, primary screen. 0.7% of 370,000 active. P24468. HEK293T NGFI-A luciferase reporter, luminescence. inhibition, % at 8.6 µM;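 active means inhibition above a per-plate cutoff, mean inhibition of test wells between control levels plus 3 SD, cut at about 38% in these data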;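 further: cells cotransfected with COUP-TFII expression vector driving the NGFI-A reporter; 0% = median of COUP-TF2 test wells and 100% = reporter-only cells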
# Gli-Sufu antag: Gli-Sufu pathway antagonism; inhibition, % at 5 µM; Sufu-KO-LIGHT fibroblasts, Gli luciferase reporter luminescence; AID 588413; 0.74% of 340,000 active;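 active means inhibition above about 55%, limit read from the data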;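 further: 0% = DMSO-treated cells and 100% = wells with medium but no cells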
# FXN GAA850 act: increases GAA850 frataxin promoter reporter activity; HEK293 lucGAA850 FXN promoter luciferase reporter, 24 h; percent of 10 µM SAHA response; activation, % at 6 µM; 0.56% of 360,000 active; AID 540364;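 active means activation above the average of all compounds screened plus 3 SD, cutoff fixed separately per campaign, cut at about 7.5% in these data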;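 further: 0% = DMSO wells and 100% = 10 µM SAHA wells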
# SMARCA2 act: increases SMARCA2 function in MMTV reporter cells; MG213 cells, MMTV-luciferase reporter, dexamethasone, overnight; activation, % at 9.1 µM; 1% of 370,000 active; AID 652017; in the data active means activation above about 7.8%;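 further: 0% = vehicle wells and 100% = reference activator wells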
# The depositor's hits bear a star; · = no result given. In the library only some 3.4% were active in any assay of this set; here they are far more common.
SMILES,Cardio protect,GalR3 antagonist,NR2F2 inh,Gli-Sufu antag,FXN GAA850 act,SMARCA2 act
O=C(N/N=C/c1cc([N+](=O)[O-])ccc1O)c1cccc(NC(=O)c2cccc(Cl)c2)c1,56*,-8,2,-5,3,-3
CCOC(=O)N1CCC(n2c(SCC(=O)N3CCCC3)nc3ccccc3c2=O)CC1,6,-5,-4,17,0,-1
COc1cccc(C(=O)N2CCC(Oc3cccnc3)CC2)c1,·,·,9,·,·,-1
COCCCNc1nc2c(c(=O)[nH]c(=O)n2C)n1CCCc1ccccc1,0,-4,-12,3,1,7.9*
COc1ccc(-c2nn(-c3ccccc3)cc2/C=C/C(=O)N2CCN(c3ccccn3)CC2)cc1,68*,0,6,17,0,-3
CC(C)(C)OC(=O)CNC(=O)c1[nH]cnc1C(=O)NC(c1ccccc1)c1ccccc1,59*,-2,19,4,0,-1
CC(C)C(=O)N1CC[C@H]2[C@H](CCCN2Cc2cc(F)cc(F)c2)C1,·,·,-6,·,·,0
Oc1c(Br)cc(Br)cc1C=Nc1cccnc1,52*,-7,2,-10,1,-3
CC(=O)NC(c1cccc([N+](=O)[O-])c1)c1ccc2cccnc2c1O (stereo not drawn),34,-7,-1,·,-8,-4
Cc1cccc(NC(=O)CN(C)C(=O)c2ccc3ccccc3n2)c1C,2,2,-8,-8,3,0
CC(C)(C)OC(=O)[C@H](Cc1ccccc1)NCC(=O)OCc1ccc(C(=O)NCc2ccccc2)cc1,·,·,-20,·,·,-2
O=C(O)CSc1ccc2nnc(-c3cccnc3)n2n1,2,1,8,-2,-1,-5
O=C(Cn1cnc([N+](=O)[O-])n1)N/N=C/c1ccccc1O,64*,-5,6,6,-19,1
CCN1CCS/C1=C/C=C/C1=[N+](CC)CCS1,-14,·,·,82*,-4,·
Fc1ccc(N=C2NN=C(c3cc(F)ccc3F)CS2)cc1,-3,1,-59,4,2,0
COc1ccc(S(=O)(=O)Nc2ccc3c(c2)C(=O)N([C@H](C)CO)C[C@H](C)[C@@H](CN(C)Cc2ccncc2)OCCCC[C@@H](C)O3)cc1,9,-5,-3,·,1,-2
COC(=O)[C@]12C[C@H](CC(=O)NCC3CCCCC3)C(=O)N(Cc3cccc4ccccc34)C1=C[C@H](C(C)C)O[C@@H]2C1CC1,·,·,9,·,·,-2
COc1ccc(C(=O)NNC(=O)CCc2nc3ccccc3c(=O)[nH]2)cc1,64*,-5,12,-19,-1,0
COc1ccc(/C=C/C(=O)Nc2ccc3nc4n(c(=O)c3c2)CCCC4)cc1,8,-1,7,15,-2,0
CC(=O)Nc1ccc(S(=O)(=O)N(Cc2ccco2)Cc2cc3ccccc3[nH]c2=O)cc1,58*,1,16,-5,-5,-1
COc1ccc(C(=O)c2ccc(Cl)cc2)c2ccccc12,-5,1,2,9,2,0
O=c1oc(-c2ccco2)nc2c1cnn2-c1ccccc1,51*,3,-11,-4,0,2
CCCCCCCCN1C(=O)[C@@H](CC(=O)N2CCC(c3ccccc3)CC2)C[C@@]2(C(=O)OC)C1=C[C@H](C(C)C)O[C@@H]2C1CC1,·,·,34,·,·,-1
COc1cccc(/C=N/NC(=O)CNC(=O)c2cccs2)c1O,63*,1,7,3,-1,-3
CCOC(=O)C1CCCN(C(=O)CCC(=O)Nc2ccc3nc(N4CCOCC4)cc(C)c3c2)C1 (stereo not drawn),59*,-6,-21,-1,4,-4
SMILES,Cardio protect,GalR3 antagonist,NR2F2 inh,Gli-Sufu antag,FXN GAA850 act,SMARCA2 act
CCCCn1cnc2sc(-c3ccccc3)cc2c1=O,-4,-5,-54,-89,3,7.8*
Cc1ccccc1-n1c(=O)/c(=C\c2ccco2)s/c1=C(/C#N)C(=O)Nc1ccccc1,71*,-4,19,8,-1,2
COc1ccc(N2CCN(C(CNC(=O)C(C)(C)C)c3cccnc3)CC2)cc1 (stereo not drawn),4,-6,1,-11,0,7.8*
COc1ccc(CN(C)C(=O)C(Cc2ccccc2)NC(=O)c2ccccc2)cc1F (stereo not drawn),50*,-2,16,1,-6,-2
O=C(CCC(=O)Nc1ccc(Br)cc1)N/N=C/c1cc([N+](=O)[O-])ccc1O,54*,-4,11,22,0,1
COc1ccc(C2C(O)C(c3c[nH]c4ccccc34)=NN2C(=O)CCl)cc1 (stereo not drawn),-9,-3,25,86*,-12,-12
Cc1ccnc(N2CCCC(C(=O)Nc3ccc(C)c(C)c3)C2)n1 (stereo not drawn),1,-6,-9,-18,-1,-3
O=C(CN1CCCCC1)Nc1nc(-c2ccc(F)c(F)c2)cs1,55*,-8,-33,-25,1,4
CCOc1ccc(CC(=O)Nc2c(C(N)=O)oc3ccc(Br)cc23)cc1OCC,78*,·,4,-5,0,-3
CC(=O)Nc1ccc(OC(=O)c2ccc(Cl)cc2)cc1,-1,-10,-18,2,0,-4
C#CCCCN([C@@H](CC(C)C)C(=O)OC)S(=O)(=O)c1ccc(F)cc1Br,·,·,4,·,·,0
Cc1onc(-c2c(Cl)cccc2Cl)c1C(=O)N/N=C(\N)COc1ccc(Cl)cc1,70*,-3,24,8,-3,-6
CCn1c(Cc2cccs2)nnc1SCC(=O)Nc1ccc(Cl)cc1C,·,·,10,·,·,-2
CCCCNC(=O)C1CCCN1C(=O)Nc1cc(C)cc(C)c1 (stereo not drawn),·,·,-13,·,·,-1
COc1cc2c(OC(C)=O)c3c(c(-c4ccc5c(c4)OCO5)c2cc1OC)C(=O)OC3,23,-7,-4,40,1,-1
CN(C)c1ccc(C(C(=O)NC2CCCCC2)N(Cc2ccco2)C(=O)c2snc(C(N)=O)c2N)cc1 (stereo not drawn),53*,-9,-33,-5,-6,1
N#C/C(=C\c1ccc(O)c(O)c1)C(=O)c1ccc(O)c(O)c1,64*,0,-9,3,3,1
C[C@@H]1/C=C/CC(=O)N[C@H](c2cccc(Br)c2)[C@H](C)/C=C/CC(=O)N[C@@H]1c1cccc(Br)c1,·,·,19,·,·,1
Cc1ccccc1OCC(=O)NNC(=O)Cn1[nH]c(=O)c2ccccc2c1=O,53*,-5,16,2,2,-4
CN(C)C(=O)C1C2NC(=S)N(c3cccc(Cl)c3)C1(C)Oc1ccc(Cl)cc12 (stereo not drawn),56*,-7,12,-17,0,-2
O=C(Nc1ccc(F)cc1)OC[C@@H]1CSCCS(=O)(=O)N1,·,-4,-13,·,·,-3
COc1ccc([C@@H]2[C@@H]3C(=O)N(C(C)(C)C)C(=O)[C@@H]3[C@]3(Cc4ccccc4)C(=O)N(c4ccc(OC)cc4)C(=O)N23)cc1,11,-1,-9,0,0,0
